Results: PubChem BioAssay (EPA / NIEHS)
Activity calls are given as the source filed them. Rule for the calls: active = hit-call score of the fitted dose curve at least 0.9, where 1 is the maximum; inactive = score below 0.9.

Legend:
[1] = read-out: Forkhead box O1 (FOXO1), FOXO1 (gene 2308); assay: LTEA_HepaRG_FOXO1: Life Technologies and Expression Analysis (LTEA) Assay for Forkhead box O1 (FOXO1) using HepaRG (AID 2283456); details: mRNA level, 48 h; actives raise or lower the signal
Procedure, shortened: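 Readout is FOXO1 transcript level by multiplexed qRT-PCR against three housekeeping genes, curve-fitted in both directions relative to 0.5% DMSO vehicle. Human HepaRG cultures received chemicals for 48 h, up to 100 uM in half-log steps.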

[2] = CEETOX_H295R_TESTO: CeeTox H295R High-throughput Steroidogenesis Assay for Testosterone (TESTO) (AID 2283457); details: actives raise or lower the signal;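 for AC50: cells exposed to chemicals for 48 h before medium collection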
Procedure, shortened: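 Steroidogenesis in H295R cells following OECD 456 with minor changes; 48 h exposure. Medium testosterone by HPLC-MS/MS, DMSO as baseline, with MTT viability run in parallel.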

[3] = read-out: growth arrest and DNA damage 45 (GADD45A), GADD45A (gene 1647); assay: LTEA_HepaRG_GADD45A: Life Technologies and Expression Analysis (LTEA) Assay for growth arrest and DNA damage 45 (GADD45A) using HepaRG (AID 2283458); details: mRNA level, 48 h; actives raise or lower the signal
Procedure, shortened: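 Differentiated HepaRG cells exposed 48 h in serum-free induction medium to 8 concentrations, top 100 uM in half-log steps, 0.5% DMSO. GADD45A mRNA quantified by qRT-PCR, normalized to ACTB, GAPDH and POLR2A; bidirectional fit versus DMSO.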

[4] = read-out: Forkhead box O3 (FOXO3), FOXO3 (gene 2309); assay: LTEA_HepaRG_FOXO3: Life Technologies and Expression Analysis (LTEA) Assay for Forkhead box O3 (FOXO3) using HepaRG (AID 2283459); details: mRNA level, 48 h; actives raise or lower the signal
Procedure, shortened: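 HepaRG, 48 h post-dose; 8 conc., half-log from 100 uM, 0.5% DMSO, duplicates; serum-free induction medium. Readout: FOXO3 mRNA, TaqMan qRT-PCR, housekeeping-normalized. Bidirectional curve fit vs DMSO baseline.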

[5] = read-out: ABC Transporter (ABCB1), ABCB1 (gene 5243); assay: LTEA_HepaRG_ABCB1: Life Technologies and Expression Analysis (LTEA) Assay for ABC Transporter (ABCB1) using HepaRG (AID 2283460); details: mRNA level, 48 h; actives raise or lower the signal
Procedure, shortened: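 Expression of ABCB1 was quantified by qRT-PCR against three housekeeping genes after human HepaRG cultures received test chemicals for 48 hours. Concentrations spanned eight half-log steps topping at 100 uM in 0.5% DMSO; gain or loss of signal was fitted relative to vehicle.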

[6] = read-out: growth arrest and DNA damage 45 (GADD45B), GADD45B (gene 4616); assay: LTEA_HepaRG_GADD45B: Life Technologies and Expression Analysis (LTEA) Assay for growth arrest and DNA damage 45 (GADD45B) using HepaRG (AID 2283461); details: mRNA level, 48 h; actives raise or lower the signal
Procedure, shortened: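 Human HepaRG monolayers receive chemicals for 48 h at eight half-log concentrations, highest 100 uM, in 0.5% DMSO. Expression is measured by TaqMan qRT-PCR and normalized to ACTB, GAPDH and POLR2A.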

[7] = read-out: ABC Transporter (ABCB11), ABCB11 (gene 8647); assay: LTEA_HepaRG_ABCB11: Life Technologies and Expression Analysis (LTEA) Assay for ABC Transporter (ABCB11) using HepaRG (AID 2283463); details: mRNA level, 48 h; actives raise or lower the signal
Procedure, shortened: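 ABCB11 transcript levels are read by Fluidigm TaqMan qRT-PCR after 48 h chemical treatment of human HepaRG cells. Concentrations span 100 uM downward in half-log steps with 0.5% DMSO; gain or loss is fitted against DMSO controls.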

[8] = read-out: ABC Transporter (ABCC2), ABCC2 (gene 1244); assay: LTEA_HepaRG_ABCC2: Life Technologies and Expression Analysis (LTEA) Assay for ABC Transporter (ABCC2) using HepaRG (AID 2283464); details: mRNA level, 48 h; actives raise or lower the signal
Procedure, shortened: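 After plating and 48 h culture, HepaRG medium is replaced with serum-free induction medium and chemicals are added (8 concentrations, max 100 uM, 0.5% DMSO) for 48 h. Total RNA then undergoes qRT-PCR for ABCC2 with housekeeping normalization.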

[9] = read-out: Broad substrate specificity ATP-binding cassette transporter ABCG2 (Homo sapiens) (UniProt Q9UNQ0); assay: LTEA_HepaRG_ABCG2: Life Technologies and Expression Analysis (LTEA) Assay for ABC Transporter (ABCG2) using HepaRG (AID 2283465); details: mRNA level, 48 h; actives raise or lower the signal
Procedure, shortened: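 Read-out is ABCG2 mRNA induction or loss quantified by qRT-PCR after 48 h chemical treatment of human HepaRG cells, normalized to three housekeeping genes. Concentrations reached 100 uM top in half-log steps; fitting was bidirectional against 0.5% DMSO.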

[10] = read-out: ABC Transporter (ABCC3), ABCC3 (gene 8714); assay: LTEA_HepaRG_ABCC3: Life Technologies and Expression Analysis (LTEA) Assay for ABC Transporter (ABCC3) using HepaRG (AID 2283462); details: mRNA level, 48 h; actives raise or lower the signal
Procedure, shortened: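 Transcriptional change of ABCC3 in HepaRG after 48 h treatment, determined by qRT-PCR normalized to endogenous controls. Concentrations spanned eight half-log steps to 100 uM in 0.5% DMSO.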

Measured: AC50

Broad substrate specificity ATP-binding cassette transporter ABCG2 (Homo sapiens), sequence (Q9UNQ0 whole entry, looked up): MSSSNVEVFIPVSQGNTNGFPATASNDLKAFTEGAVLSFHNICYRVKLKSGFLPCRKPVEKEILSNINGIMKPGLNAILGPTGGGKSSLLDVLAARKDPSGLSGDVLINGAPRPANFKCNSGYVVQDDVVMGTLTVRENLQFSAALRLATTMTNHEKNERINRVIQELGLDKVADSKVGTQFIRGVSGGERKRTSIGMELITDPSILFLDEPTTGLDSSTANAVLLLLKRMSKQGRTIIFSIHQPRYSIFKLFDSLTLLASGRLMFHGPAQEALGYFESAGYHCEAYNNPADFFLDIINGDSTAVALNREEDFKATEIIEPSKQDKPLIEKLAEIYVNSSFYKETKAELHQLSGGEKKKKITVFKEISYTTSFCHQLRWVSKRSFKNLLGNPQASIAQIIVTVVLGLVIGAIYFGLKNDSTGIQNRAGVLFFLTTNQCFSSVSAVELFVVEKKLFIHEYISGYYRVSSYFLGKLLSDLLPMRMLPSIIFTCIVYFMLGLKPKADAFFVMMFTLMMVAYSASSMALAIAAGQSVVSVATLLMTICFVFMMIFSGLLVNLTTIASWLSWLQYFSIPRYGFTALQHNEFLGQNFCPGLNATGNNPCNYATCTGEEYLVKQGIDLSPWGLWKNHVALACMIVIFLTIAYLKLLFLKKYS

CCC(=O)O[C@H]1CC[C@H]2[C@@H]3CCC4=CC(=O)CC[C@]4(C)[C@H]3CC[C@]12C
active: [2] 3.77 µM | [6] 0.101 µM | [7] 9.78 µM
not listed: [10]
inactive: all other assays above

COc1ccc(O)c(C(C)(C)C)c1
not listed: [2]
inactive: all other assays above

CC(C)(O)C(=O)Nc1ccc([N+](=O)[O-])c(C(F)(F)F)c1
active: [1] 0.0468 µM
not listed: [2] | [10]
inactive: all other assays above

Cc1ccc(O)c(C)c1
not listed: [2] | [6]
inactive: all other assays above

CCNc1nc(NC(C)C)nc(SC)n1
active: [7] 50 µM
not listed: [4] | [6]
inactive: all other assays above

CC(C)C(=O)OCC(C)(C)C(OC(=O)C(C)C)C(C)C (configuration not stated)
not listed: [2] | [10]
inactive: all other assays above

CC#Cc1cc(C)nc(Nc2ccccc2)n1
active: [4] 7.38 µM | [6] 19.2 µM | [7] 9.09 µM | [9] 29.9 µM
inactive: [1] | [3] | [5] | [8]

CCC(C)c1cc([N+](=O)[O-])cc([N+](=O)[O-])c1O (configuration not stated)
active: [1] 3.37 µM | [3] 1.07 µM | [4] 1.77 µM | [5] 1.39 µM | [6] 10.7 µM | [7] 1.29 µM | [8] 1.46 µM
inactive: [10] | [9]

CC1=C2C[C@H]3[C@@H](CC=C4C[C@@H](O)CC[C@@]43C)[C@@H]2CC[C@]12O[C@@H]1C[C@H](C)CN[C@H]1[C@H]2C
active: [9] 12.1 µM
not listed: [10]
inactive: all other assays above

CCC(C)(CC)c1cc(NC(=O)c2c(OC)cccc2OC)on1
active: [5] 1.15 µM | [7] 83 µM | [8] 6.13 µM
not listed: [2]
inactive: all other assays above

ClC1=C(Cl)[C@]2(Cl)[C@@H]3[C@H]4C[C@H]([C@@H]5O[C@H]45)[C@@H]3[C@@]1(Cl)C2(Cl)Cl
active: [7] 5.27 µM | [8] 2.13 µM | [9] 6.76 µM
not listed: [2]
inactive: all other assays above

Oc1c(Cl)c(Cl)c(Cl)c(Cl)c1Cl
active: [1] 6.85 µM | [3] 6 µM | [4] 1.64 µM | [5] 2.1 µM | [10] 2.09 µM | [7] 3.29 µM | [8] 2.03 µM | [9] 6.05 µM

Nn1cnnc1
not listed: [2] | [10]
inactive: all other assays above

Cc1ccccc1CO[C@@H]1C[C@@]2(C(C)C)CC[C@]1(C)O2
active: [2] 35 µM | [5] 50 µM | [8] 75.1 µM
not listed: [6]
inactive: all other assays above

N#Cc1ccc(N(CC(N)=O)CC(F)(F)F)cc1C(F)(F)F
active: [5] 9.92 µM | [7] 0.353 µM
not listed: [2]
inactive: all other assays above

NS(=O)(=O)C(F)(F)C(F)(F)C(F)(F)C(F)(F)C(F)(F)C(F)(F)C(F)(F)C(F)(F)F
active: [1] 24.9 µM | [3] 29.1 µM | [4] 6.91 µM | [5] 9.25 µM | [10] 12.5 µM | [7] 7.12 µM | [8] 10.1 µM | [9] 3.42 µM
inactive: [2]

Oc1ccc(C(c2ccc(O)cc2)(C(F)(F)F)C(F)(F)F)cc1
active: [1] 81 µM | [7] 86.6 µM
not listed: [2] | [10]
inactive: all other assays above

CCCCCCCCOC(=O)c1ccccc1C(=O)OCCCCCCCC
not listed: [2] | [10]
inactive: all other assays above

O=S(=O)(O)C(F)(F)C(F)(F)C(F)(F)C(F)(F)F
not listed: [2] | [10]
inactive: all other assays above

c1cc2ccc3cccc4ccc(c1)c2c34
active: [2] 29.5 µM | [9] 4.08 µM
not listed: [6] | [10]
inactive: all other assays above

ClC1=C(Cl)[C@]2(Cl)[C@@H]3[C@@H]4C[C@@H]([C@H]5O[C@@H]45)[C@@H]3[C@@]1(Cl)C2(Cl)Cl
active: [4] 0.0321 µM | [5] 0.0325 µM | [8] 4.03 µM | [9] 20.8 µM
inactive: [1] | [3] | [6] | [7]
